The nature of assay [1]: NCI Yeast Anticancer Drug Screen. Data for the rad50 strain (AID 155).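 Note: 0% = growth of vehicle-only cultures of the same strain.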 To be noted: S. cerevisiae rad50 strain growth inhibition; at 50.0 µM; stronger effect = higher value. Summed up:
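Inhibition values express reduced yeast growth in compound-treated cultures relative to vehicle-treated controls.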

Assay [2] is described as follows: NCI Yeast Anticancer Drug Screen. Data for the mec2-1 strain (AID 157). To be noted: S. cerevisiae mec2-1 strain, at 50.0 µM, stronger effect = higher value. In short, it runs like this:
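Using mec2-1 yeast: add compound, measure growth, express inhibition versus vehicle-treated cultures.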

Assay [3] can be described thus: NCI Yeast Anticancer Drug Screen. Data for the sgs1 mgt1 strain (AID 161).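 Note: 0% = growth of cultures given vehicle only.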 To be noted: S. cerevisiae sgs1 mgt1 strain, at 50.0 µM, stronger effect = higher value. Summed up: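 Percent growth inhibition was derived by comparing compound-exposed mutant yeast with vehicle-exposed cultures. The strain carries alterations in DNA damage repair.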
Assay [4] is described as follows: NCI Yeast Anticancer Drug Screen. Data for the cln2 rad14 strain (AID 165).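 Note: 0% = growth equal to vehicle treated cultures.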 To be noted: S. cerevisiae cln2 rad14 strain, at 50.0 µM, stronger effect = higher value. In short, it runs like this: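 Yeast strain cln2 rad14, bearing defects in cell cycle control and DNA repair, serves as the test system; values reflect growth inhibition compared with vehicle.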
Assay [5] can be described thus: NCI Yeast Anticancer Drug Screen. Data for the bub3 strain (AID 167). To be noted: S. cerevisiae bub3 mutant strain, at 50.0 µM, stronger effect = higher value. In short, it runs like this: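 Steps: expose the mutant yeast strain to compound; grow alongside vehicle-treated cultures; measure growth; express inhibition against the vehicle cultures.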
A short description of assay [6]: NCI Yeast Anticancer Drug Screen. Data for the mlh1 rad18 strain (AID 175). To be noted: S. cerevisiae mlh1 rad18 strain growth inhibition; at 50.0 µM; stronger effect = higher value. Summed up: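 Steps: expose repair-defective yeast to compound; measure growth; express inhibition against vehicle-treated controls.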

This is part of a sample that, as a whole, favours compounds with a hit. Of some 79,000 tested, about 15% had one in any assay. Unmarked numbers belong to inactive results. Calls of active or inactive are those of the source. Cut-off read from the data, not from the text of the source: active = growth inhibition above about 70%; inactive = the rest.

In the case of `O=c1[nH][nH]c(=O)c2c1nc(SCCc1ccccc1)n2Cc1ccccc1`, the growth inhibition was 26.4% in assay [1]; 4.55% in assay [2]; 11.7% in assay [3]; 19.4% in assay [4]; 1.8% in assay [5]; 14.8% in assay [6].
On to `CC1=NOC(=O)/C1=C/c1ccccc1C`, for which the growth inhibition in assay [1] was 51.2%; in assay [2] it was 2.55%; in assay [3], 27.9%; in assay [4], 8.15%; in assay [5], 17.4%; in assay [6], 36.9%.
Regarding `CSCCCCCCSC`, the growth inhibition in assay [1] was -0.1%; in assay [2], 5.1%; in assay [3], -2.75%; in assay [4], -27.8%; in assay [5], -5.35%; in assay [6] it was 5.9%.
As for `COc1ccc(CCNC(=O)CC2CCN(C)CC2)cc1OC`, the growth inhibition in assay [1] is -1.05%; in assay [2] it was -6.7%; in assay [3], 10.2%; in assay [4], -7.4%; in assay [5], 15.2%; in assay [6], -3.75%.
On to `C/C(=C(/O)c1ccc(Cl)cc1)c1nc2cc(Cl)cc([N+](=O)[O-])c2[nH]c1=O`, for which the growth inhibition in assay [1] is 37%; in assay [2], 43.3%; in assay [3], 24.6%; in assay [4] it was -4.55%; in assay [5], 18.9%; in assay [6], 53.5%.
Turning to `O=C(c1ccccc1)[n+]1ccc2ccccc2c1`, the growth inhibition in assay [1] is -19.1%; in assay [2], -21.2%; in assay [3], -4.35%; in assay [4] it was 0.45%; in assay [5], -6.25%; in assay [6] it was -13.1%.
For the compound `CCOC(=O)C(O)(C#CC(C)C)C1CCCC1` (stereo not drawn), the growth inhibition was -15% in assay [1]; 13% in assay [2]; -4.65% in assay [3]; 5% in assay [4]; -6.4% in assay [5]; -6.65% in assay [6].
As to `CC(=O)N1CCC(=O)c2ccccc21`, the growth inhibition was 11.3% in assay [1]; 14.3% in assay [2]; -1.8% in assay [3]; 6.1% in assay [4]; -24.3% in assay [5]; -5.35% in assay [6].
Turning to `CC1CC(NC(=O)/C=C/C(=O)O)CC(C)(C)C1` (stereo not drawn), the growth inhibition in assay [1] is -2.85%; in assay [2], 1.05%; in assay [3], 9%; in assay [4] it was -2.95%; in assay [5], 33.9%; in assay [6], -0.2%.
In the case of `CNC(=O)NC(c1ccc2c(c1)OCO2)c1cc2c(cc1O)OCO2` (stereo not drawn), the growth inhibition in assay [1] was 10.8%; in assay [2] it was -2.7%; in assay [3], 13.9%; in assay [4], 14.2%; in assay [5] it was 19.2%; in assay [6], 24.6%.
Consider `CCOC(=O)c1nc2ccccc2c(=O)n1NC(=S)Nc1ccc(Cl)cc1`, for which the growth inhibition was -40.4% in assay [1]; 5.95% in assay [2]; -1.2% in assay [3]; 8.8% in assay [4]; -4.15% in assay [5]; -15% in assay [6].
With `O=C(NC(NC(NC(=O)c1ccc([N+](=O)[O-])cc1)c1ccc([N+](=O)[O-])cc1)c1ccc([N+](=O)[O-])cc1)c1ccc([N+](=O)[O-])cc1` (stereo not drawn), the growth inhibition was 3.35% in assay [1]; -10.4% in assay [2]; 1.65% in assay [3]; -24.9% in assay [4]; -5.3% in assay [5]; -7.95% in assay [6].
Regarding `Cc1ccc([N+](=O)[O-])cc1N=C=O`, the growth inhibition in assay [1] is -38.5%; in assay [2] it was -43.9%; in assay [3], -31.1%; in assay [4], -34%; in assay [5], -32.8%; in assay [6] it was -56.3%.
As to `NNC(=O)C1CC1`, the growth inhibition is 0.5% in assay [1]; -25.9% in assay [2]; -5.65% in assay [3]; 2.8% in assay [4]; -14.1% in assay [5]; -4.55% in assay [6].
In the case of `COc1c(NC(=O)c2cccc(C(=O)Nc3cccc([N+](=O)[O-])c3OC)c2)cccc1[N+](=O)[O-]`, the growth inhibition in assay [1] was -30.6%; in assay [2], -15.8%; in assay [3], -19.9%; in assay [4], -49.1%; in assay [5] it was -0.7%; in assay [6], -15.5%.
On to `C=COC(=O)c1ccccc1O`, for which the growth inhibition in assay [1] was -32.7%; in assay [2] it was -34%; in assay [3], -22.3%; in assay [4], 3.8%; in assay [5], -36.8%; in assay [6] it was -5.55%.
On to `COc1ccc(C(O)C(C)C(O)(C(F)(F)F)C(F)(F)F)cc1` (stereo not drawn), for which the growth inhibition in assay [1] was 70.5% (active); in assay [2] it was 67.7%; in assay [3], 89.3% (active); in assay [4], 63.8%; in assay [5], 72.7% (active); in assay [6] it was 90% (active).
With `CC(C)CCCC(C)C1CCC2C3CC=C4CC(OC(=O)c5ccncc5)CCC4(C)C3CCC12C` (stereo not drawn), the growth inhibition is 3.2% in assay [1]; -12.1% in assay [2]; -10.2% in assay [3]; -28.4% in assay [4]; -0.4% in assay [5]; -23.6% in assay [6].
Consider `CC(=O)Nc1ccc(S(=O)(=O)NNc2nc(N3CCCC3)nc(N3CCCC3)n2)cc1`, for which the growth inhibition was 1.7% in assay [1]; -8.1% in assay [2]; -14.4% in assay [3]; 1.8% in assay [4]; -1.25% in assay [5]; 2.15% in assay [6].
For the compound `O=S(=O)(C(c1ccccc1)C(O)(c1ccccc1)c1ccccc1)N1CCCC1` (stereo not drawn), the growth inhibition was 29.6% in assay [1]; -0.45% in assay [2]; 27.4% in assay [3]; -21.8% in assay [4]; 1.25% in assay [5]; 22.6% in assay [6].
As to `Cc1no[n+]([O-])c1C(=O)NN`, the growth inhibition in assay [1] is 6.35%; in assay [2], 6.6%; in assay [3] it was -14.3%; in assay [4], -46.8%; in assay [5] it was -20.1%; in assay [6], -12.4%.
On to `Cc1ccc(S(=O)(=O)NNC(=O)c2cccnc2)cc1`, for which the growth inhibition in assay [1] was -11.4%; in assay [2] it was 18.7%; in assay [3] it was 1.35%; in assay [4], -27.8%; in assay [5], -5.75%; in assay [6] it was 4.8%.
Consider `CC1CNCC(C)N1C(=O)c1ccccc1` (stereo not drawn), for which the growth inhibition in assay [1] was 3.85%; in assay [2], 5.15%; in assay [3], -7.7%; in assay [4], 3.25%; in assay [5], 1.5%; in assay [6], -39.5%.
`CC/C=C(\C)C1(CC)C(=O)NC(=O)N=C1N` (stereo not drawn): the growth inhibition was -1.35% in assay [1]; 3.55% in assay [2]; 5.9% in assay [3]; 4.55% in assay [4]; -2% in assay [5]; -11.9% in assay [6].
`Cc1cc(Cl)c(C)c(C)c1O`: the growth inhibition was 22.6% in assay [1]; 5.45% in assay [2]; -20.2% in assay [3]; 16.6% in assay [4]; 1.25% in assay [5]; 21.4% in assay [6].
Turning to `Cc1c([N+](=O)[O-])ccc2c1C(=O)c1ccccc1C2=O`, the growth inhibition in assay [1] is -41.6%; in assay [2] it was -0.35%; in assay [3], -39.9%; in assay [4], 2.7%; in assay [5], -5.7%; in assay [6], 39.5%.
As to `Cc1c(N2CCCC2)cc2c(c1-n1cccc1)C(C)(C)CC2(C)C`, the growth inhibition in assay [1] was -21%; in assay [2] it was -14.2%; in assay [3] it was 1.55%; in assay [4] it was 16.3%; in assay [5], 6.7%; in assay [6], 2.8%.
Turning to `CC12CCC3C(CCC4CCCCC43C)C1CC/C2=N\O` (stereo not drawn), the growth inhibition was 90.2% (active) in assay [1]; 45.6% in assay [2]; 79.8% (active) in assay [3]; 39.8% in assay [4]; 85.5% (active) in assay [5]; 96.5% (active) in assay [6].
Consider `COc1cc(O)c(C(C)=O)c(OC)c1`, for which the growth inhibition in assay [1] was -8.25%; in assay [2], -12.8%; in assay [3] it was -10.1%; in assay [4], -31.1%; in assay [5], -0.2%; in assay [6], -2.05%.
Regarding `CCCCCCCCCCCC(=O)N/N=C(\C)c1cccc2ccccc12`, the growth inhibition was 86.8% (active) in assay [1]; 84.2% (active) in assay [2]; 94% (active) in assay [3]; 59.8% in assay [4]; 43.8% in assay [5]; 84.2% (active) in assay [6].
As to `C=C1CCN(c2ccc([N+](=O)[O-])cc2)C1=O`, the growth inhibition in assay [1] is 0%; in assay [2], -11.2%; in assay [3] it was 4.05%; in assay [4], -37.6%; in assay [5], 10.3%; in assay [6], 10.3%.
Take `CC1OC(C)(c2ccc(Cl)cc2)OCC1(C)C` (stereo not drawn): the growth inhibition was -2.45% in assay [1]; -1.15% in assay [2]; 2.5% in assay [3]; -26.6% in assay [4]; 17.8% in assay [5]; 16.9% in assay [6].
`O=C(O)c1ccccc1P(=O)(O)c1ccccc1`: the growth inhibition in assay [1] was -13%; in assay [2], -10.3%; in assay [3], -6.7%; in assay [4], 5.35%; in assay [5] it was -6.85%; in assay [6] it was -31.2%.
Take `CCOC(=O)N1CCC2C(=C(C)C(C)C3=C2C(=O)c2ccccc2C3=O)C1` (stereo not drawn): the growth inhibition was -11.5% in assay [1]; -3.5% in assay [2]; -8.9% in assay [3]; 16.9% in assay [4]; 62.4% in assay [5]; 7.1% in assay [6].
In the case of `O=C1Nc2ccccc2C12OCCS2` (stereo not drawn), the growth inhibition was -4.1% in assay [1]; 25.2% in assay [2]; 17.2% in assay [3]; -7.4% in assay [4]; 5.25% in assay [5]; 7.25% in assay [6].
Regarding `O=C(O)C(Br)C(Br)C(=O)Nc1ccc(Br)cc1` (stereo not drawn), the growth inhibition is -6.35% in assay [1]; -24.4% in assay [2]; 22.8% in assay [3]; -3.85% in assay [4]; 34.1% in assay [5]; 27.4% in assay [6].
Regarding `NC(Cc1ccc(S(=O)(=O)O)cc1)C(=O)NC(Cc1ccc(S(=O)(=O)O)cc1)C(=O)NC(Cc1ccc(S(=O)(=O)O)cc1)C(=O)O` (stereo not drawn), the growth inhibition in assay [1] is -4.25%; in assay [2] it was -14.8%; in assay [3], 27.1%; in assay [4], -9.5%; in assay [5], 9.3%; in assay [6], -8.2%.
Regarding `CC(C)OCCCNc1ncnc2c1cnn2-c1ccc(Cl)cc1`, the growth inhibition in assay [1] is 3.55%; in assay [2], -9.15%; in assay [3] it was 3.55%; in assay [4], -11.8%; in assay [5], -13.6%; in assay [6], -4.9%.

The record behind these values is PubChem BioAssay (NCI).
